Experimental findings from PubChem BioAssay (NCI) are described below.

Assay in all cases: NCI-60 one-dose screen, 48 h (100 = growth as untreated, 0 = no growth, -100 = all killed)
Holding throughout (details): 10 µM unless noted

Experiment [1] relates to SR leukemia.
Experiment [2] relates to RPMI-8226 leukemia.
In experiment [3] the test system is OVCAR-8 ovarian.
Experiment [4] has as its system OVCAR-5 ovarian.
The subject of experiment [5] is OVCAR-4 ovarian.
The subject of experiment [6] is SK-OV-3 ovarian.
Experiment [7] concerns OVCAR-3 ovarian.
Experiment [8] relates to HS 578T breast.
Experiment [9] relates to NCI/ADR-RES ovarian.
In experiment [10] the test system is IGROV1 ovarian.

This is part of a sample that, as a whole, favours compounds with a hit. Of some 83,000 tested, about 20% had one in any assay.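 How to read the values: 0–100, growth inhibition (40 = 60% inhibited); 0, no net growth; -100 to 0, cell death (-40 = 40% of starting cells died; -100 = all dead).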 Unmarked numbers belong to inactive results. Calls of active or inactive are those of the source. Rule for the calls: active = growth percent below 10; inactive = the rest.

Consider `C/C(=C(/c1ccc(Cl)cc1)c1ccc(OCCN2CCCC2)cc1)c1ccc(Cl)cc1`, for which the growth is 4.02% (active) in [1]; 57.8% in [2]; 88.8% in [3]; 88.9% in experiment [4]; 95.1% in experiment [5]; 108% in experiment [6]. For the same compound, the growth was 88.3% in experiment [7], 90.9% in experiment [8] and 90.4% in experiment [9].

`CCCCN1C(=O)/C(=c2\sc3n(c2=O)C2C(NN=3)N(CC)C(=O)N2CC)c2ccccc21` (centres undefined): the growth in experiment [1] is 11%; in [2] it was 4.61% (active); in experiment [3] it was -12.5% (active); in experiment [4], 25.8%; in experiment [5], 37.5%; in [6], 24.5%. The growth in [7] is -31.5% (active); in experiment [8] it was 6.5% (active); in experiment [9], -9.17% (active).

In the case of `CC(C)c1ccc(NC(=O)Nc2ccc(NC(=O)CCCC(=O)NOCc3ccccc3)cc2)cc1`, the growth in experiment [1] was 73.4%; in experiment [2] it was 91.1%; in experiment [3] it was 96.7%; in experiment [4] it was 89.2%; in experiment [5], 89.2%; in experiment [6], 97.4%. In addition, the growth in [7] was 94%; in [8] it was 85.7%.

On to `COc1cc2c(c(OC)c1OC)C(=O)CC(c1cccc(NC(=O)c3ccc(Br)cc3)c1)O2` (centres undefined), for which the growth in experiment [1] was 3.88% (active); in experiment [2], -4.85% (active); in experiment [3], 14.1%; in [4] it was 95.4%; in experiment [5] it was 53.9%; in [6], 74.7%. The values for the growth in [7], in experiment [8] and in experiment [9] were 46.5%, 71% and 8.47% (active), respectively.

As to `Cc1cccc(Cl)c1NC(=O)c1ccc2nc(NC(=O)NCCN(C)C)sc2c1`, the growth in experiment [1] is 66%; in [2], 94%; in [3] it was 85.7%; in experiment [4], 85.4%; in [5], 95.3%; in [6], 64.2%. The growth in [7] was 114%; in experiment [8] it was 81.8%; in [9], 118%.

Turning to `COc1cc(NC(C)CCCNC(C)C)c2ncccc2c1OC` (centres undefined), the growth in experiment [1] was 110%; in experiment [2] it was 87.7%; in experiment [3], 91.3%; in [4] it was 91.4%; in experiment [5], 76.1%; in [6], 96.3%. The figures for the growth in experiment [7], in experiment [8] and in experiment [9] were 70%, 91.9% and 85.4%, respectively.

For the compound `Clc1ccc(CNc2c3ccccc3nc3ccccc23)cc1`, the growth in experiment [1] is 2.32% (active); in experiment [2], 8.02% (active); in [3] it was 31.9%; in [4], 50.5%; in experiment [5], 33.1%; in experiment [6] it was 60%. In addition, the growth is 51.1% in experiment [7] and 53.8% in [8].

Consider `Cc1c(-n2nnc(-c3nc4ccccc4s3)c2N)c(=O)n(-c2ccccc2)n1C`, for which the growth was 103% in [1]; 105% in [2]; 102% in [3]; 92.8% in experiment [4]; 105% in experiment [5]; 97.8% in experiment [6]. Moreover, the results for the growth in experiment [7], in experiment [8] and in experiment [9] were 107%, 100% and 92.5%, respectively.

`CN1CCN(Cc2ccc(NC(=O)c3cncc(C#Cc4cnc(N)c5ccccc45)c3)cc2C(F)(F)F)CC1`: the growth in experiment [1] was 1.53% (active); in experiment [2], -42.8% (active); in experiment [3], -82.5% (active); in experiment [4], -83.7% (active); in [5], -32.7% (active); in experiment [6], -78.5% (active). The growth is -87.6% (active) in experiment [7] and -41.5% (active) in [8].

As to `Cc1ccccc1/C=C1\CN(C(=O)OC(C)(C)C)C/C(=C\c2ccccc2C)C1=O`, the growth was 8.93% (active) in experiment [1]; -23.7% (active) in [2]; 17.1% in [3]; 51.1% in experiment [4]; -2.97% (active) in experiment [5]; 74.9% in experiment [6]. Also, the results for the growth in experiment [7], in experiment [8] and in [9] were -30.9% (active), 31.2% and 15.7%, respectively.

In the case of `O=C(c1ccc(Cl)cc1)N1CCN(c2ccnc3cc(Cl)ccc23)CC1`, the growth is 122% in experiment [1]; 75.9% in experiment [2]; 87.3% in experiment [3]; 70.7% in experiment [5]; 93.6% in experiment [6]; 92.9% in [10]. For the same compound, the growth is 100% in experiment [7], 99.3% in experiment [8] and 87.7% in [9].

As for `Oc1c(Cl)cc(Cl)c2ccc(Cn3cc(-c4ccc(C(F)(F)F)cc4)nn3)nc12`, the growth in experiment [1] is -16.8% (active); in experiment [2], 0.831% (active); in experiment [3] it was 70.7%; in [4], 88.7%; in experiment [5], 62.2%; in experiment [6] it was 104%. In addition, the growth in experiment [8] was 87.7%; in experiment [9], 100%.

For `O=c1oc2ccccc2cc1C1=NN=C(SCc2ccccc2)SC1`, the growth in experiment [1] is 89.4%; in experiment [2], 98.7%; in experiment [3], 101%; in experiment [5] it was 88.9%; in [6], 97.8%; in [10] it was 101%. The growth is 103% in experiment [7], 103% in experiment [8] and 105% in [9].

As to `O=C(O)c1[nH]c(=O)[nH]c(=O)c1[N+](=O)[O-]`, the growth in experiment [1] was 70.9%; in experiment [2], 112%; in experiment [3], 101%; in experiment [5] it was 122%; in experiment [6], 116%; in [10] it was 133%. Moreover, the growth in experiment [7] was 134%; in experiment [9], 103%.

As for `COc1cc(-c2nc(SCCC(C)C)nc(Nc3ccccc3Cl)c2C#N)cc(OC)c1OC`, the growth was 102% in experiment [1]; 101% in experiment [2]; 101% in experiment [3]; 90.2% in experiment [5]; 120% in experiment [6]; 91.6% in experiment [10]. The growth in [7] is 105%; in experiment [9] it was 101%.
